Measurements: the supplement of paper PMC7156485
Unmarked numbers belong to inactive results.

Test system: HCC1569
Assay: H1.0 immunofluorescence intensity relative to DMSO (% of DMSO); higher = stronger H1.0 induction, active = 140 or more
Conditions: concentration: 10 µM; 24 h
Procedure, shortened: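 HCC1569 and TDF cells were seeded at 800 per well in 384-well plates in RPMI with 10% FBS and treated with compounds at 10 µM for 24 h at 37 °C, in triplicate. After fixation in 3.7% formaldehyde, cells were stained with a rabbit anti-H1.0 antibody, an AlexaFluor 647 secondary and DAPI, and six fields per well were imaged at ×10. H1.0 nuclear intensity or cell number is given as percent of the plate control, using the median of replicates, with HCC1569 values smoothed for positional effects.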
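Also: TDF is a line of transformed human dermal fibroblasts of mesenchymal origin.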

**Q.** How did the H1.0 immunofluorescence intensity turn out when `N[C@H](C(=O)O)c1cccc(O)c1` [(S)-3-Hydroxyphenylglycine] was run?
**A.** Its H1.0 immunofluorescence intensity is 100.

**Q.** For `CC(C)NNC(=O)c1ccncc1.O=P(O)(O)O` [Iproniazid phosphate], which H1.0 immunofluorescence intensity is on record?
**A.** The H1.0 immunofluorescence intensity was 85.

**Q.** `O=C(O)C=CC(=O)O.c1cnc(N2CCN(Cc3ccc4c(c3)OCO4)CC2)nc1` [Piribedil maleate] was tested. Which H1.0 immunofluorescence intensity did it give?
**A.** Its H1.0 immunofluorescence intensity is 79.7.

**Q.** How did the H1.0 immunofluorescence intensity turn out when `COC(=O)c1c(C)[nH]c(C)c1C(=O)c1ccccc1Cc1ccccc1` was run?
**A.** The H1.0 immunofluorescence intensity was 129.

**Q.** Which H1.0 immunofluorescence intensity does the source give for `CCC(C(=O)C(C)C(O)C(C)CCc1ccc(C)c(O)c1C(=O)[O-])C1OC(CC)(C2CCC(O)(CC)C(C)O2)CC1C.[Na+]` (stereo unspecified) [Lasalocid A] here?
**A.** Its H1.0 immunofluorescence intensity is 94.6.

**Q.** With `CC(=O)OCC1=C(C(=O)[O-])N2C(=O)C(NC(=O)Cc3cccs3)C2SC1.[Na+]` (stereo unspecified) [Cephalothin sodium] as the molecule, how does the H1.0 immunofluorescence intensity read?
**A.** The H1.0 immunofluorescence intensity was 89.2.
